Reference: PubChem BioAssay (NCI)
Values joined by “and” are separate entries in the source; they are usually repeats but may differ in a detail not shown here. Identical values can stand only once. This is part of a sample that, as a whole, favours compounds with a hit. Of some 79,000 tested, about 15% had one in any assay. Active and inactive are the calls of the source. No stated cut-off is given here; in the data, active means growth inhibition above about 70%; inactive means the rest.

Key:
[1] = NCI Yeast Anticancer Drug Screen. Data for the rad50 strain (AID 155);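 further: 0% = growth of vehicle-only cultures of the same strain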; details: S. cerevisiae rad50 strain growth inhibition; at 50.0 µM; active compounds read high
Method in brief: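 Inhibition values express reduced yeast growth in compound-treated cultures relative to vehicle-treated controls.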

[2] = NCI Yeast Anticancer Drug Screen. Data for the mec2-1 strain (AID 157); details: S. cerevisiae mec2-1 strain, at 50.0 µM, active compounds read high
Method in brief: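 Using mec2-1 yeast: add compound, measure growth, express inhibition versus vehicle-treated cultures.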

[3] = NCI Yeast Anticancer Drug Screen. Data for the sgs1 mgt1 strain (AID 161);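 further: 0% = growth of cultures given vehicle only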; details: S. cerevisiae sgs1 mgt1 strain, at 50.0 µM, active compounds read high
Method in brief: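 Yeast cells carrying a defined DNA-repair defect were exposed to test compounds. Growth inhibition was measured relative to vehicle-treated controls.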

[4] = NCI Yeast Anticancer Drug Screen. Data for the cln2 rad14 strain (AID 165);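 further: 0% = growth equal to vehicle treated cultures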; details: S. cerevisiae cln2 rad14 strain, at 50.0 µM, active compounds read high
Method in brief: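 Yeast strain cln2 rad14, bearing defects in cell cycle control and DNA repair, serves as the test system; values reflect growth inhibition compared with vehicle.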

[5] = NCI Yeast Anticancer Drug Screen. Data for the bub3 strain (AID 167); details: S. cerevisiae bub3 mutant strain, at 50.0 µM, active compounds read high
Method in brief: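 Steps: expose the mutant yeast strain to compound; grow alongside vehicle-treated cultures; measure growth; express inhibition against the vehicle cultures.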

[6] = NCI Yeast Anticancer Drug Screen. Data for the mlh1 rad18 strain (AID 175); details: S. cerevisiae mlh1 rad18 strain growth inhibition; at 50.0 µM; active compounds read high
Method in brief: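 Steps: expose repair-defective yeast to compound; measure growth; express inhibition against vehicle-treated controls.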

Measured: growth inhibition

Cc1nccn1-c1ccc(Cl)cc1N=Cc1ccc(N(CCCl)CCCl)cc1Cl
active: [6] 71.5%
inactive: [1] 38.4% | [2] 47.5% | [3] 68.5% | [4] 33.8% | [5] 43%

CN(C(=[Se])[Se]C(=[Se])N(C)C1CCCCC1)C1CCCCC1
inactive: [1] 19.4% | [2] 5% | [3] 8.35% | [4] 18.4% | [5] 0.4% | [6] 12.6%

C[C@H]1CC(=O)C[C@@H]2CC[C@@H]3[C@H](CC[C@]4(C)C(OC(=O)c5cccc6c(=O)c7ccccc7[nH]c56)CC[C@@H]34)[C@]21C (stereo partly drawn)
inactive: [1] 42.4% | [2] 22% | [3] 45.6% | [4] 41.9% | [5] 5.2% | [6] 40.9%

CCOP(=O)(OCC)C(F)(F)CC1CCCCC1
inactive: [1] -17.1% | [2] -25.6% | [3] -19.4% | [4] -59% | [5] 26.2% | [6] -9.85%

CC(=O)NC(ON1C(=O)COc2ccccc21)C(Cl)(Cl)Cl (stereo not drawn)
inactive: [1] 27.6% | [2] -16.8% | [3] -13.2% | [4] 10.2% | [5] 26.6% | [6] 7.95%

CC(C)(C)NC(=O)C(Cl)Cl
inactive: [1] -0.65% | [2] -5.7% | [3] -5.85% | [4] -9.6% | [5] 5.15% | [6] 3.35%

O=C(/C=C/c1ccc([N+](=O)[O-])cc1Cl)Nc1cccc(S(=O)(=O)F)c1
inactive: [1] 6% | [2] 16.8% | [3] -0.35% | [4] 18.2% | [5] -6.3% | [6] -8.2%

CCCCCCCN1CCC(C(=O)CC)(c2cccc(O)c2)CC1
inactive: [1] 21.6% | [2] 21.4% | [3] 33.5% | [4] -2.75% | [5] 15.9% | [6] 30.6%

CCCC1(c2ccccc2)C(=O)NCNC1=O
inactive: [1] -21.8% | [2] -30.4% | [3] -24.3% | [4] -12.2% | [5] -25.4% | [6] -25.1%

NC(=O)C(CCN1CCCCC1)(c1ccccc1)c1ccccc1
inactive: [1] -9.6% | [2] -14.9% | [3] 5.65% | [4] -35.4% | [5] -8.8% | [6] -8.25%

Cc1c[n+]2ccc3ccccc3c2c2ccccc12
inactive: [1] -3.9% | [2] -10.9% | [3] -8.65% | [4] -78.2% | [5] -3.2% | [6] -11.7%

O=C(O)CN(CCN(CC(=O)O)CC(=O)O)CC(=O)O.[Cl][Pd][Cl]
inactive: [1] 41.7% | [2] 51.5% | [3] 48.2% | [4] 21.7% | [5] 44.6% | [6] 62%

Cc1csc(N/C(=N/[N+](=O)[O-])N(C)C)n1
inactive: [1] -35.5% | [2] 0.65% | [3] -9.15% | [4] -10.8% | [5] 2.1% | [6] -3.7%

C=C(C(=O)OC1CC2CCC(C1)[N+]2(C)[O-])c1ccccc1 (stereo not drawn)
inactive: [1] 7.4% | [2] -6% | [3] -19.4% | [4] -2.95% | [5] 3.1% | [6] -23.3%

CNC(=O)Oc1ccc2c(C)cc(=O)oc2c1
inactive: [1] 21.1% | [2] 0.2% | [3] 4.55% | [4] -27% | [5] 17.2% | [6] 15.3%

O=C(Cc1ccccc1)OC1CCCC1
inactive: [1] 14.6% | [2] -4.6% | [3] -7.15% | [4] -39% | [5] -3.3% | [6] 19%

N.N.N.N.O=C([O-])C(=O)O.O=C([O-])C(=O)[O-].[Co+3]
inactive: [1] -2.9% | [2] 1.5% | [3] -10.6% | [4] 13.6% | [5] 11.9% | [6] -11.6%

Cc1cc(N(CCCl)CCCl)ccc1CN1CCCN(Cc2ccc(N(CCCl)CCCl)cc2C)C1c1cc(O)cc(Br)c1
inactive: [1] 43% | [2] 24.5% | [3] 35.4% | [4] -2.55% | [5] 9.3% | [6] 37.9%

COC(=O)C(Cl)CCl (stereo not drawn)
inactive: [1] 2.45% and 39.4% | [2] 15.3% and 6.15% | [3] -9.05% and 16% | [4] -23.2% and -34.7% | [5] -2.3% and 15.8% | [6] -20.8% and 25.7%

c1cc[c]([Sn]2([c]3ccccc3)[O]CCNCC[O]2)cc1
inactive: [1] -13.1% | [2] -14.4% | [3] 10.4% | [4] -14.9% | [5] -48.7% | [6] -74.4%

CC1([N+](=O)[O-])COP(=O)(NCc2ccccc2)OC1 (stereo not drawn)
inactive: [1] 11.9% | [2] -20.9% | [3] -9.3% | [4] -4.8% | [5] 6.2% | [6] 2.35%

[N-]=[N+]=NC1C2CC3CC(C2)CC1C3 (stereo not drawn)
inactive: [1] -15.7% | [2] 8.3% | [3] -7.2% | [4] -6.6% | [5] -10.7% | [6] -24.8%

[Ni+2].[O-]c1ccc(Cl)cc1C=NCc1ccccn1.[O-]c1ccc(Cl)cc1C=NCc1ccccn1
active: [1] 94.3% | [2] 96.7% | [3] 97.5% | [4] 86.9% | [5] 96.5% | [6] 97.5%

C[P+](CCl)(CCl)CCl
inactive: [1] 5.45% | [2] -6.45% | [3] -11.7% | [4] -7.3% | [5] -7.6% | [6] -10%

CC(=O)OC1[C@H](n2ccnc2)C[C@H]2[C@@H]3CC=C4CC(N5CCCC5)CC[C@]4(C)[C@H]3CC[C@]12C (stereo partly drawn)
inactive: [1] 2.1% | [2] -9.1% | [3] -29.9% | [4] 7.05% | [5] -48.8% | [6] -55.4%

O=C(Oc1ccc(S(=O)(=O)F)cc1Cl)c1ccccc1Cl
active: [1] 99.4% | [2] 99.6% | [3] 99.5% | [4] 99.3% | [5] 99.4% | [6] 99.4%

COc1cc2c(cc1OC)C13CCN4CC5=CCOC6CC(=O)N2C1C6C5CC43 (stereo not drawn)
inactive: [1] -13% and 7.35% | [2] -43.9% and -36.3% | [3] -20.9% | [4] 4% | [5] -8.6% | [6] -0.6% and -1.65%

COP1(=O)OCC(C)(C)CO1
inactive: [1] 16.4% | [2] -2.05% | [3] 12.7% | [4] 13.9% | [5] -1.55% | [6] 35.8%

COc1ccc2c(c1OC(C)=O)-c1cc(O)cc3c1C(C2)N(C(=O)CN(CCCl)CCCl)CC3 (stereo not drawn)
inactive: [1] 19.6% and 6.5% | [2] 8.65% and 5.4% | [3] 24.7% and -25.4% | [4] 10.8% and -4.95% | [5] 22.2% and -7.95% | [6] -21.7% and -30.4%

CC(C)OC(=O)C(C)Br (stereo not drawn)
inactive: [1] -0.1% | [2] -3.05% | [3] -8.35% | [4] 3% | [5] 3.1% | [6] 1.15%

CC(C)Oc1ccccc1OC(=O)N(C)C=O
inactive: [1] -15.9% | [2] -2.7% | [3] -6.8% | [4] -18% | [5] -17.3% | [6] -15.4%

CCCCC(CC)COP(OCC(CC)CCCC)OCC(CC)CCCC.[Cl][Sn][Cl] (stereo not drawn)
inactive: [1] -8.1% | [2] 16.1% | [3] 14.9% | [4] -10.4% | [5] -6.2% | [6] 21%

Cc1nc2ccccc2[se]1
inactive: [1] -33.4% | [2] -32.5% | [3] -3.5% | [4] 3.5% | [5] 35.7% | [6] -18.1%

CC(C)(C)c1cc(C#N)cc(Br)c1OP(=O)(Oc1c(Br)cc(C#N)cc1C(C)(C)C)c1ccccc1
inactive: [1] -9.6% | [2] -7.5% | [3] -28.8% | [4] -3% | [5] -24% | [6] -17.6%

COP(=O)(OC)OC1C(=O)NC(=O)NC1=O
inactive: [1] 12.3% | [2] 0.25% | [3] -4.15% | [4] 14.2% | [5] 7.2% | [6] 17.9%

CCC1CN2CCC1CC2C(O)c1cc[n+]([O-])c2ccc(OC)cc12 (stereo not drawn)
inactive: [1] -11.7% | [2] 7.25% | [3] -7.6% | [4] 1.75% | [5] -8.05% | [6] -12.4%

CCCCCCCCCCCCCCC[As](=O)(O)CCCCCCCCCCCCCCC
inactive: [1] 21.8% | [2] 0.75% | [3] 11.9% | [4] 8.45% | [5] 6.75% | [6] 12.9%

C[N+](C)(C)Cc1ccc2ccccc2c1Br
inactive: [1] 30.3% | [2] 7.05% | [3] 10.2% | [4] 10.3% | [5] 0.2% | [6] 20.6%
